In all, about 1,200 compounds went through this assay and about 480 (40%) were called active. The rule behind the calls is not given here. So high a share suggests a set chosen from earlier hits. A selection follows. Results with a measured potency or affinity are listed apart.
Assay: viability loss in human hepatoma cells – cell-based, CellTiter-Glo luminescence, cherry-pick, set 2, cytotoxicity control, dose response (AID 743395);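 note: 0% = neutral control wells and -100% = positive control wells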
Settings: HepG2 viability, CellTiter-Glo ATP luminescence, 72 h; series mostly up to 26 µM; activity change, negative = cytotoxicity: at the top concentration

Structure (SMILES)	activity change, negative = cytotoxicity
CCSc1nnc(N2C(=O)C(O)=C(C(=O)c3ccco3)C2c2cccc(OC)c2)s1 (configuration not stated)	-4.25% (inactive)
O=C(Nc1ccc(Cl)cn1)c1cccc2ccccc12	-22.4% (inactive)
Cc1cccc(C)c1OCC(=O)OCC(=O)Nc1ccc(Cl)cn1	-11.6% (inactive)
CC(=Nc1ccccc1O)c1sc2ccccc2c1O	-19.2% (inactive)
COc1ccc(N=C2C(=O)N3CCCc4cccc2c43)cc1	4.45% (inactive)
CCN(C(=O)CSc1nc2ccccc2c(=O)n1-c1ccccc1F)C1CCS(=O)(=O)C1 (configuration not stated)	11.7% (inactive)
O=C(CN1C(=O)NC2(CCCCCCC2)C1=O)Nc1ccc(Br)cc1	-19.5% (inactive)
Nc1ccccc1C(=O)N1O[C@@H]2C=C[C@H]1C2	8.44% (inactive)
CCOC(=O)c1sc2nc(Cc3ccc(Cl)cc3)[nH]c(=S)c2c1C	9.81% (inactive)
CCOC(=O)c1sc(NC(=O)c2c(CC)noc2C)nc1C	2.39% (inactive)
CC1CCN(C(=O)c2ccc(S(=O)(=O)N3CCCC3)cc2)CC1	-3.57% (inactive)
Cc1noc(C)c1C(=O)NCC1COc2ccccc2O1 (configuration not stated)	-0.188% (inactive)
N#CC1c2ccccc2-c2ccccc2N1C(=O)c1ccccc1 (configuration not stated)	-5.27% (inactive)
Cc1ccc(NC(=O)CSC2=NN3CCCC(=O)N=C3S2)c(C)c1	0.014% (inactive)
Fc1ccccc1/C=N/NC(=S)Nc1ccc(Cl)cc1Cl	-15.1% (inactive)
COc1ccc(Cl)cc1NC(=O)CN(C)CC(=O)Nc1cc(OC)c(OC)c(OC)c1	-28.5% (inactive)
CC(=O)Nc1ccc(NC(=O)COc2cccc3c2OC(C)(C)C3)cc1	-0.938% (inactive)
COc1cccc(NC(=O)CN2C(=O)NC3(CCCCCC3)C2=O)c1	-8.11% (inactive)
CCOC1=C/C(=C/c2c(N)n3nc(S(=O)(=O)CC)sc3nc2=O)C=CC1=O	-8.59% (inactive)
Fc1ccc(/C=N/NC(=S)Nc2ccc(Cl)cc2Cl)cc1	-9.99% (inactive)
Cc1cccc(NC(=O)c2ccccc2NC(=O)C2CCCCC2)c1C	-14.9% (inactive)
COc1ccc(C=NNC(=O)CCCC(=O)NN=Cc2ccc(OC)c(O)c2)cc1O	-6.49% (inactive)
COc1ccc(/C=N/NC(=O)c2c(C)nc3ccc(Br)cn23)cc1OC	-12.8% (inactive)

Structure (SMILES)	activity change, negative = cytotoxicity
COc1cc(/C=C/C(=O)c2ccc3c(c2)OCO3)cc(Cl)c1O	-21.8% (inactive)
Cc1cc(NC(=O)CN2C(=O)NC3(CCCCCC3)C2=O)ccc1Br	-16.8% (inactive)
Cc1cnc(NC(=O)CCc2ccccc2)s1	-13.8% (inactive)
COc1cc(C(=O)NCC2CCCO2)ccc1OCc1ccc(Cl)cc1 (configuration not stated)	-13.4% (inactive)
CCC1=Nc2cc(C(=O)NCc3cccnc3)ccc2Sc2ccc(C)cc21	-33.6% (inactive)
CCn1c(SC(C)C(=O)NCC2CCCO2)nc2ccccc21 (configuration not stated)	-11% (inactive)
COc1ccccc1OCC(O)CN1C(=O)NC(C)(C)C1=O (configuration not stated)	7.53% (inactive)
C/C=C/c1ccc([C@H]2[C@@H](CNC(=O)CC)N(C(=O)COC)[C@H]2CO)cc1	7.05% (inactive)
CCN(C(=O)COC(=O)/C=C/c1c(C)nn(-c2ccccc2)c1C)c1c(N)n(Cc2ccccc2)c(=O)[nH]c1=O	7.63% (inactive)
CN(Cc1ccco1)c1ncnc2ccc(-c3ccc4c(ccn4C)c3)cc12	-34.1% (inactive)
COc1ccccc1C(=O)Nc1ccc2c(c1)nc(CCNC(=O)c1ccco1)n2C	-32.2% (inactive)
CC1(C)Cc2c(c(-c3ccco3)nc3sc4c(NCCN5CCOCC5)ncnc4c23)CO1	-8.98% (inactive)
O=C(c1cccc(S(=O)(=O)N2CCOCC2)c1)N1CCCC(C(F)(F)F)C1 (configuration not stated)	0.18% (inactive)
CN(CCOc1ccc(Cl)cc1)C(=O)c1cccc(S(=O)(=O)N2CCN(c3ccccc3)CC2)c1	-24.9% (inactive)
CCN(CC)S(=O)(=O)c1ccc(NC(=O)C2CC(=O)N(c3ccc4c(c3)OCCO4)C2)cc1 (configuration not stated)	-18.8% (inactive)
Cc1cc(C(=O)N/N=C/c2ccc3c(c2)OCO3)c2ccccc2n1	-21.4% (inactive)
Cn1cc(C(=O)OCC2CCN(CCNS(C)(=O)=O)CC2)c2ccccc21	-10.9% (inactive)
CCOc1ccc(NC(=O)c2ccccc2NC(=O)CNC2CCCC(C)C2C)cc1 (configuration not stated)	-17.5% (inactive)
COc1cc(C(=O)Nc2ccc(C)cc2)c2ccccc2n1	-19.8% (inactive)
COc1ccc(OCC(=O)N/N=C/C=C/c2ccccc2)cc1	-18.5% (inactive)
COc1ccc2[nH]c(C(=O)N/N=C/c3ccc(OC)c(O)c3)cc2c1	-38.9% (inactive)
CC(C)C[C@@H](COCc1ccc(C(F)(F)F)cc1)N1CCN(C(=O)c2ccc(C(F)(F)F)cc2)CCC1=O	-2.18% (inactive)
CN(CC(=O)NCCc1ccc(S(N)(=O)=O)cc1)CC(=O)Nc1ccc(Cl)c(C(F)(F)F)c1	-9.46% (inactive)

Structure (SMILES)	activity change, negative = cytotoxicity
Nc1c2c(nc3ccccc13)CCCC2	-14.5% (inactive)
CCOC(=O)C1CCCN(c2nc3ccccc3nc2NS(=O)(=O)c2ccc(C)cc2)C1 (configuration not stated)	1.03% (inactive)
CCOC1=C2CN(S(=O)(=O)c3ccc(C)cc3)CC[C@@H]2N(S(=O)(=O)c2ccc(C)cc2)[C@H](c2ccccc2)C1	-4.36% (inactive)
C[C@H]1C[C@H]2[C@@H]3CCC4=CC(=O)C=C[C@]4(C)[C@@]3(F)[C@@H](O)C[C@]2(C)[C@@]1(O)C(=O)CO	-7.75% (inactive)
COc1cccc(S(=O)(=O)N(C)C[C@@H]2Oc3cc(C4=CCCC4)ccc3S(=O)(=O)N([C@@H](C)CO)C[C@H]2C)c1	-21.8% (inactive)
C[C@@H]1CN([C@H](C)CO)S(=O)(=O)c2ccc(-c3ccc(C#N)cc3)cc2O[C@H]1CN(C)Cc1cccc(F)c1	-25% (inactive)
C[C@H]1CN([C@@H](C)CO)S(=O)(=O)c2ccc(C3=CCCCC3)cc2O[C@@H]1CN(C)C(=O)Cc1ccncc1	3.8% (inactive)
Cc1ccc(-c2ccc3c(c2)O[C@H](CN(C)C(=O)Nc2ccc(C(F)(F)F)cc2)[C@@H](C)CN([C@@H](C)CO)S3(=O)=O)cc1	-20.4% (inactive)
Cc1ccc(-c2ccc3c(c2)O[C@@H](CN(C)C(=O)Nc2ccc(F)cc2)[C@@H](C)CN([C@H](C)CO)S3(=O)=O)cc1	-17.6% (inactive)
C[C@@H]1CN([C@H](C)CO)S(=O)(=O)c2ccc(-c3ccc(C#N)cc3)cc2O[C@H]1CN(C)Cc1ccccn1	-29.9% (inactive)
Cc1ccc(-c2ccc3c(c2)O[C@@H](CN(C)C(=O)Nc2ccc(F)cc2)[C@@H](C)CN([C@@H](C)CO)S3(=O)=O)cc1	-12.3% (inactive)
Cc1ccc(-c2ccc3c(c2)O[C@H](CN(C)C(=O)Nc2ccc(F)cc2)[C@@H](C)CN([C@@H](C)CO)S3(=O)=O)cc1	-26.1% (inactive)
CC(=O)c1c(C)[nH]c(C(=O)OCc2nnc(-c3ccc([N+](=O)[O-])cc3)o2)c1C	-3.63% (inactive)
C[C@@H]1CN([C@H](C)CO)S(=O)(=O)c2ccc(C#CC3CC3)cc2O[C@H]1CN(C)Cc1ccccn1	-21.7% (inactive)
C[C@@H]1CN([C@@H](C)CO)S(=O)(=O)c2ccc(-c3ccc(C#N)cc3)cc2O[C@H]1CN(C)Cc1cccc(F)c1	-16.8% (inactive)
Cc1ccc(-c2ccc3c(c2)O[C@H](CN(C)C(=O)Nc2ccc(C(F)(F)F)cc2)[C@H](C)CN([C@@H](C)CO)S3(=O)=O)cc1	-3.43% (inactive)
C[C@@H]1CN([C@@H](C)CO)S(=O)(=O)c2ccc(C#Cc3ccc(F)cc3)cc2O[C@H]1CN(C)C(=O)c1ccccn1	-1.22% (inactive)
CO[C@@H](CN(C)S(=O)(=O)c1ccc(C)cc1)[C@H](C)CN([C@@H](C)CO)S(=O)(=O)c1cccc(Cl)c1	-16.6% (inactive)
O=C(Cc1ccccn1)NCC[C@@H]1CC[C@H](NC(=O)Nc2ccc(C(F)(F)F)cc2)[C@@H](CO)O1	1.07% (inactive)
O=C(O)c1ccccc1-c1nc(-c2ccccc2)c(-c2ccccc2)[nH]1	-25.1% (inactive)
O=C(NCc1ccccc1)C(c1ccc(-c2ccccc2)cc1)n1c(=O)c(-c2cc3ccccc3[nH]2)nc2ccccc21 (configuration not stated)	-5.02% (inactive)
COc1cc2c(cc1OC)C(c1cccs1)N(C(=O)c1cccnc1)CC2 (configuration not stated)	-25.9% (inactive)
Cc1cc(C(=O)CN2CCN(CC(=O)Nc3ccc(F)cc3)CC2)c(C)n1C1CC1	-2.91% (inactive)

Structure (SMILES)	activity change, negative = cytotoxicity
CCCOc1ccc(C(=O)CCCC(=O)c2ccc(OCCC)cc2)cc1	-3.1% (inactive)
CCOc1ccc(C(=O)NCC(=O)N2CCN(Cc3ccccc3)CC2)cc1	-6.18% (inactive)
CN1/C(=C\C=C2/SC(=S)N(CC(=O)O)C2=O)C(C)(C)c2ccccc21	-18.5% (inactive)
C=CCN(CC=C)C(=S)Nc1ccc(OC)c(OC)c1	-1.78% (inactive)
CCOc1ccc(C(=O)NNC(=O)CCNC(=O)c2ccc(Br)cc2)cc1OC	-12.4% (inactive)
Cc1ccc(CNC(=O)COC(=O)c2ccc(S(=O)(=O)N(C)C)cc2)cc1	7.94% (inactive)
Cc1nnc(NC(=O)CSc2nccn2-c2cccc(C)c2C)s1	-16.7% (inactive)
Cc1cc(Br)c(NC(=O)C(C)Sc2nnnn2C)c(Br)c1 (configuration not stated)	3.4% (inactive)
NS(=O)(=O)c1ccc(NNC(=O)c2ccc(Br)o2)c([N+](=O)[O-])c1	-24.1% (inactive)
CC(C)NC(=O)c1ccc(COc2cccc3ccccc23)o1	-11.9% (inactive)
Cc1cc(C(=O)NNC(=O)c2ccc(Cl)c(S(N)(=O)=O)c2)c(C)o1	14.8% (inactive)
Cc1ccc(S(=O)(=O)N2CCOCC2)cc1NC(=O)CSc1n[nH]c(N)n1	-17% (inactive)
O=C(Nc1ccccc1F)N1C[C@H]2[C@@H](c3ccccc31)[C@@H](CO)N2C(=O)c1ccccn1	-6.17% (inactive)
COc1ccccc1NS(=O)(=O)c1cc(C(=O)N2CCCCCC2)ccc1C	-19.5% (inactive)
COc1ccccc1NS(=O)(=O)c1cc(N=N/C(C(=O)Nc2ccc(Cl)cc2)=C(/C)O)ccc1C	-9.69% (inactive)
Cc1ccc(C(=O)NNC(=O)c2ccc(S(=O)(=O)N3CCCCC3)cc2)cc1	0.237% (inactive)
O=C(NC(=S)Nc1ccc(-c2ccccc2)cc1)c1ccccc1	-2.74% (inactive)
CNC(=O)C1CC(=O)N(c2ccc(OCC(=O)Nc3ccccc3)cc2)C1 (configuration not stated)	-11.5% (inactive)
COc1ccccc1N1CC(C(=O)Nc2ccc(S(=O)(=O)N3CCCC3)cc2)CC1=O (configuration not stated)	-10.9% (inactive)
COc1ccc(Cc2nnc(NC(=O)c3ccc(F)cc3)s2)cc1OC	-2.21% (inactive)
COc1ccc(C2=NOC(C(=O)NCc3ccccc3)C2)cc1 (configuration not stated)	-14% (inactive)
COc1ccc2c(c1)c(CC(=O)OCC(=O)O)c(C)n2C(=O)c1ccc(Cl)cc1	-10.6% (inactive)
Cc1ccc(S(=O)(=O)N2CCN(C(=O)COC(=O)/C=C/c3ccc(Cl)cc3)CC2)c(C)c1	5.43% (inactive)
